Experimental data from PubChem BioAssay.
Calls of active or inactive are those of the source.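 How the source made its calls: active means thallium flux through the channel raised or lowered by more than 3 SD from vehicle-only wells, actives on both sides; inactive means the rest.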

What was measured:
Experiment in all cases: modulators of BK channel variants, profiling panel, selectivity assay, cell-based, U2OS BacMam, thallium flux, beta subunits (AID 1259406);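 further: initial slope of Thallos dye fluorescence rise after thallium is added; log ratio against the mean of 0.3% DMSO vehicle wells on the same plate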
F380Y = conditions: at 30 µM
F380Y/beta1 = conditions: at 30 µM
F380Y/beta2Delta = conditions: at 30 µM
F380Y/beta4 = conditions: at 30 µM
[1] = target: Calcium-activated potassium channel subunit alpha-1 (Homo sapiens) + Leucine-rich repeat-containing protein 26 (Homo sapiens) (UniProt Q12791+Q2I0M4); conditions: F380Y/Slo1WT/gamma1, at 30 µM
R275C = conditions: at 30 µM
R275C/beta1 = conditions: at 30 µM
R275C/beta2Delta = conditions: at 30 µM
R275C/beta4 = conditions: at 30 µM
R275C/Slo1WT/beta2 = conditions: at 30 µM

Measured: log fold change Tl+ flux

Sequence of Calcium-activated potassium channel subunit alpha-1 (Homo sapiens) + Leucine-rich repeat-containing protein 26 (Homo sapiens) (Q2I0M4 whole entry, looked up, one chain of several): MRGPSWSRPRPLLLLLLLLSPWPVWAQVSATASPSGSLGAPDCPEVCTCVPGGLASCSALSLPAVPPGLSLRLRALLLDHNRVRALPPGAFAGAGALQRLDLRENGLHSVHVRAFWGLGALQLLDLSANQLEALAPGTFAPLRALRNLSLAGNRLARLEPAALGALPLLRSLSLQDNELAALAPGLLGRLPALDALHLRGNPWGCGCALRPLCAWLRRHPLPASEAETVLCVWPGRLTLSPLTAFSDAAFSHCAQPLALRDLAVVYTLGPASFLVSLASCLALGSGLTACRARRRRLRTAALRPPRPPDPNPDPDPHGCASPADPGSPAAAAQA

CC(C)(C)c1cc(-c2nc(-c3ccc(C(F)(F)F)cc3)no2)n(Cc2ccccc2)n1
inactive: F380Y -0.0279 | F380Y/beta1 -0.0164 | F380Y/beta2Delta -0.0472 | F380Y/beta4 0.0114 | [1] -0.0649 | R275C 0.0485 | R275C/beta1 -0.0238 | R275C/beta2Delta -0.0138 | R275C/beta4 0.0105 | R275C/Slo1WT/beta2 0.0318

COc1cc(C(=O)Nc2ccccc2C(=O)NCCc2ccccn2)cc(OC)c1OC
inactive: F380Y 7.8e-05 | F380Y/beta1 0.0128 | F380Y/beta2Delta 0.0219 | F380Y/beta4 0.0635 | [1] 0.037 | R275C 0.0306 | R275C/beta1 0.0367 | R275C/beta2Delta 0.0116 | R275C/beta4 -0.0253 | R275C/Slo1WT/beta2 0.0509

COc1cccc(N2CC(=O)N(NC(=O)NC3CCCCC3)CC2=O)c1
inactive: F380Y -0.0108 | F380Y/beta1 -0.0266 | F380Y/beta2Delta -0.0355 | F380Y/beta4 -0.0285 | [1] 0.0234 | R275C 0.0133 | R275C/beta1 -0.0377 | R275C/beta2Delta -0.0493 | R275C/beta4 -0.00116 | R275C/Slo1WT/beta2 -0.0113

NC(=O)c1nnn(-c2ccc([N+](=O)[O-])cc2)c1-c1ccccc1
inactive: F380Y 0.0114 | F380Y/beta1 -0.0124 | F380Y/beta2Delta 0.0187 | F380Y/beta4 0.0444 | [1] 0.0451 | R275C -0.0124 | R275C/beta1 -0.0135 | R275C/beta2Delta 0.0277 | R275C/beta4 0.0182 | R275C/Slo1WT/beta2 -0.00577

NC(=NOC(=O)Nc1cccc(Cl)c1)c1ccno1
inactive: F380Y -0.00531 | F380Y/beta1 0.0032 | F380Y/beta2Delta 0.0232 | F380Y/beta4 0.000547 | [1] 0.0155 | R275C -0.025 | R275C/beta1 -0.0193 | R275C/beta2Delta 0.00772 | R275C/beta4 0.0126 | R275C/Slo1WT/beta2 0.0133

CCOC(=O)c1ccc(NC(=O)CCC(=O)O)cc1
inactive: F380Y -0.0468 | F380Y/beta1 -0.00176 | F380Y/beta2Delta -0.0505 | F380Y/beta4 0.0259 | [1] 0.0113 | R275C -0.00978 | R275C/beta1 -0.00901 | R275C/beta2Delta -0.0108 | R275C/beta4 -0.0046 | R275C/Slo1WT/beta2 0.0242

O=C(Cn1nnc(N2CCCC2)n1)NN=Cc1ccc(Cl)cc1
inactive: F380Y -0.0338 | F380Y/beta1 -0.0165 | F380Y/beta2Delta -0.0415 | F380Y/beta4 0.0509 | [1] -0.0411 | R275C 0.0738 | R275C/beta1 0.012 | R275C/beta2Delta -0.0395 | R275C/beta4 0.0185 | R275C/Slo1WT/beta2 -0.00152

CCOC(=O)c1ccc(OCC#Cc2ccc(C(F)(F)F)cn2)cc1
inactive: F380Y -0.0256 | F380Y/beta1 -0.0209 | F380Y/beta2Delta -0.0279 | F380Y/beta4 -0.0657 | [1] -0.0262 | R275C -0.0775 | R275C/beta1 -0.0424 | R275C/beta2Delta -0.0497 | R275C/beta4 -0.0346 | R275C/Slo1WT/beta2 -0.0412

N#Cc1cccc(CSc2ncnc(N)n2)c1
inactive: F380Y 0.00879 | F380Y/beta1 0.0215 | F380Y/beta2Delta 0.00942 | F380Y/beta4 -0.00378 | [1] 0.019 | R275C 0.0199 | R275C/beta1 -0.0244 | R275C/beta2Delta 0.0122 | R275C/beta4 0.019 | R275C/Slo1WT/beta2 0.00642

COC(=O)C(C#N)=CN(C)C
inactive: F380Y 0.0153 | F380Y/beta1 0.000638 | F380Y/beta2Delta 0.00933 | F380Y/beta4 0.0217 | [1] -0.0293 | R275C 0.0113 | R275C/beta1 0.0127 | R275C/beta2Delta 0.0244 | R275C/beta4 -0.00979 | R275C/Slo1WT/beta2 -0.0171

O=c1[nH]c2ccc(Cl)cc2c2oc(-c3ccccc3)nc12
inactive: F380Y -0.0228 | F380Y/beta1 0.00567 | F380Y/beta2Delta -0.059 | F380Y/beta4 -0.0224 | [1] -0.0128 | R275C 0.01 | R275C/beta1 0.031 | R275C/beta2Delta 0.0322 | R275C/beta4 0.0357 | R275C/Slo1WT/beta2 -0.0021

Cc1noc(C)c1C(=O)Sc1nccc(C(F)(F)F)n1
inactive: F380Y -0.0193 | F380Y/beta1 0.00713 | F380Y/beta2Delta -0.00114 | F380Y/beta4 0.0508 | [1] -0.00072 | R275C 0.00122 | R275C/beta1 0.0433 | R275C/beta2Delta -0.013 | R275C/beta4 0.0297 | R275C/Slo1WT/beta2 -0.0512

Clc1cc(Cl)c(NN=Cc2cc(C#Cc3ccccc3)cs2)c(Cl)c1
inactive: F380Y -0.0491 | F380Y/beta1 0.00923 | F380Y/beta2Delta -0.0555 | F380Y/beta4 0.0192 | [1] -0.0342 | R275C -0.012 | R275C/beta1 0.00694 | R275C/beta2Delta -0.0137 | R275C/beta4 0.0367 | R275C/Slo1WT/beta2 0.0344

NC(=O)CN1C(=O)C(=Cc2ccco2)N=C1c1ccccc1
inactive: F380Y -0.0123 | F380Y/beta1 -0.0266 | F380Y/beta2Delta -0.0599 | F380Y/beta4 -0.0551 | [1] -0.015 | R275C -0.000262 | R275C/beta1 0.031 | R275C/beta2Delta -0.0538 | R275C/beta4 0.0139 | R275C/Slo1WT/beta2 -0.0206

COc1cccc(CC(=O)NC2CCN(c3nccc(C(F)(F)F)n3)CC2)c1
inactive: F380Y -0.0079 | F380Y/beta1 -0.0102 | F380Y/beta2Delta 0.00797 | F380Y/beta4 -0.0197 | [1] -0.0334 | R275C -0.0558 | R275C/beta1 -0.0259 | R275C/beta2Delta -0.00912 | R275C/beta4 0.0415 | R275C/Slo1WT/beta2 0.0233

Clc1ccc(-n2nnnc2-c2cccnc2)c(Cl)c1
inactive: F380Y 0.0135 | F380Y/beta1 -0.0393 | F380Y/beta2Delta -0.0638 | F380Y/beta4 0.0275 | [1] 0.00547 | R275C 0.00315 | R275C/beta1 0.0215 | R275C/beta2Delta -0.00811 | R275C/beta4 0.00931 | R275C/Slo1WT/beta2 0.0349

Cc1c(O)nc2ccccn2c1=O
inactive: F380Y 0.0365 | F380Y/beta1 -0.00065 | F380Y/beta2Delta 0.0329 | F380Y/beta4 0.00904 | [1] 0.0423 | R275C -0.0111 | R275C/beta1 0.0248 | R275C/beta2Delta 0.00886 | R275C/beta4 0.0309 | R275C/Slo1WT/beta2 0.0209

COc1cccc(C=NNC(=O)C2CCCN(C(=S)NNC3CC4C=CC3C4)CC2)c1O (stereo not given)
inactive: F380Y 0.0111 | F380Y/beta1 -0.0549 | F380Y/beta2Delta -0.0296 | F380Y/beta4 0.0197 | [1] 0.0309 | R275C -0.00837 | R275C/beta1 0.0189 | R275C/beta2Delta -0.0281 | R275C/beta4 -0.00446 | R275C/Slo1WT/beta2 0.00307

N=c1c(C(N)=O)cc2c(=O)n3ccccc3nc2n1Cc1ccco1
inactive: F380Y 0.0339 | F380Y/beta1 -0.0185 | F380Y/beta2Delta 0.0123 | F380Y/beta4 -0.019 | [1] -0.0157 | R275C 0.0321 | R275C/beta1 -0.0587 | R275C/beta2Delta -0.00823 | R275C/beta4 -0.00879 | R275C/Slo1WT/beta2 0.0143

CCOC(=O)c1ccc(N2CCOCC2)c(N=Cc2cc(Cl)cc(Cl)c2O)c1
inactive: F380Y 0.0511 | F380Y/beta2Delta 0.0876 | [1] 0.0345 | R275C -0.00571 | R275C/Slo1WT/beta2 0.0153
active: F380Y/beta1 0.162 | F380Y/beta4 0.0975 | R275C/beta1 0.163 | R275C/beta2Delta 0.0906 | R275C/beta4 0.128

CC(=O)Oc1ccc(OC(C)=O)c2cc3c(OC(C)=O)ccc(OC(C)=O)c3cc12
inactive: F380Y -0.0214 | F380Y/beta1 -0.0286 | F380Y/beta2Delta -0.0254 | F380Y/beta4 0.0175 | [1] 0.0282 | R275C -0.0106 | R275C/beta1 -0.0199 | R275C/beta2Delta -0.0114 | R275C/beta4 -0.0622 | R275C/Slo1WT/beta2 0.0234

CCCCCc1c(C)nc(-c2ccccn2)[nH]c1=O
inactive: F380Y -0.0547 | F380Y/beta1 -0.0236 | F380Y/beta2Delta -0.0415 | F380Y/beta4 -0.0388 | [1] -0.0142 | R275C 0.00744 | R275C/beta1 0.00404 | R275C/beta2Delta 0.0392 | R275C/beta4 0.0188 | R275C/Slo1WT/beta2 -0.0181

CC(=O)Nc1ccc(S(=O)(=O)C[N+](=O)[O-])cc1
inactive: F380Y -0.0207 | F380Y/beta1 -0.00968 | F380Y/beta2Delta 0.0255 | F380Y/beta4 -0.00689 | [1] 0.00333 | R275C -0.0177 | R275C/beta1 -0.00122 | R275C/beta2Delta 0.0327 | R275C/beta4 -0.0178 | R275C/Slo1WT/beta2 -0.0147

O=C1NC2CC2N1C(=O)OCc1ccccc1 (stereo not given)
inactive: F380Y 0.0285 | F380Y/beta1 -0.00537 | F380Y/beta2Delta 0.0281 | F380Y/beta4 0.054 | [1] -0.0415 | R275C 0.00866 | R275C/beta1 0.00489 | R275C/beta2Delta 0.0219 | R275C/beta4 -0.029 | R275C/Slo1WT/beta2 -0.0313

CS(=O)(=O)C(C#N)=NNc1ccc(OC(F)(F)F)cc1
inactive: F380Y 0.0798 | F380Y/beta2Delta 0.0975 | F380Y/beta4 0.0278 | [1] 0.0802 | R275C 0.0522 | R275C/beta1 0.0751 | R275C/beta4 0.0407 | R275C/Slo1WT/beta2 -0.0347
active: F380Y/beta1 0.148 | R275C/beta2Delta 0.119

O=C(O)CSCC(=O)Nc1ccc(-c2nc3ccccc3s2)cc1
active: F380Y/beta1 0.19 | [1] 0.126
inactive: F380Y -0.0115 | F380Y/beta2Delta -0.0257 | F380Y/beta4 -0.0352 | R275C 0.0193 | R275C/beta1 0.0504 | R275C/beta2Delta 0.0724 | R275C/beta4 0.0271 | R275C/Slo1WT/beta2 -0.022
